# Source: PubChem
# STAT1 blocker – STAT1 signaling inhibition; NIH 3T3 STAT1-luciferase reporter, IFN-gamma, luminescence; inhibition, % at 5.5 µM; hit rate 0.35% among 200,000; AID 920;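 active = inhibition above a set limit, the mean inhibition across all tested compounds plus 3 SD, cut at about 34% in these data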;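 note: 0% = IFN-gamma with DMSO and 100% = IFN-gamma with 300 µM nifuroxazide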
# STAT3 inh – STAT3 signaling inhibition | U3A cells, IL-6 STAT3-luciferase reporter, luminescence; host cell line lacks STAT1 | hit rate 0.89% among 190,000 | inhibition, % at 5.5 µM;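 active = inhibition above the mean inhibition across all screened compounds plus 3 SD, cut at about 44% in these data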;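 note: 0% = DMSO only wells and 100% = 100 µM nifuroxazide control wells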
# Platelet DG rel – platelet dense granule release activity; human platelet-rich plasma, SFLLRN dense granule ATP release, luminescence; inhibition, %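 (compounds screened at 7.5 µM in platelet-rich plasma)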; hit rate 0.22% among 300,000;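 active = mean replicate score, as percent of positive control, at or above 50; inconclusive = mean below 50 but at least one replicate at or above 50; inactive = mean and every replicate below 50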
# C8 TRAIL sens – sensitizes caspase-8 expressing cells to TRAIL; inhibition (viability loss, TRAIL sensitization), % at 10 µM; hit rate 1% among 360,000; NB7+C8 cells + TRAIL, ATPlite viability luminescence;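 active = compounds causing at least 50% loss of cell viability in the single-dose screen, relative to plate controls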
# PPC-1+TRAIL kill – kills PPC-1 cancer cells in the presence of TRAIL | PPC-1 cells + TRAIL, ATPLite viability luminescence | cell killing (% activity), % at 4 µM or 5 µM | hit rate 0.41% among 220,000;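 active = cell killing above 50% in the first pass at 4 µM, then a duplicate retest at 5 µM averaging 50% or more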;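 note: plate controls were cells with TRAIL plus DMSO for no effect and medium-only wells lacking cells for full effect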
# Active calls of the source: *; ? = inconclusive; . = no result given. The list is not random: actives were taken first. Their share in the collection is about 1.6%.
SMILES,STAT1 blocker,STAT3 inh,Platelet DG rel,C8 TRAIL sens,PPC-1+TRAIL kill
CC1OC2CC(=O)OC2C2=C1C(=O)c1c(O)cccc1C2=O (centres undefined),.,.,.,94*,.
COc1ccc(Br)c(Cn2c(C)c(C(=O)NCCC#N)sc2=O)c1,.,.,.,11,.
COc1cc(/C=N/NC(=O)c2nonc2C)ccc1O,-33,-8,53*,2,15
O=C(NC(Nc1nc2ccc([N+](=O)[O-])cc2s1)(C(F)(F)F)C(F)(F)F)c1ccccc1Cl,47*,92*,11,29,46
O=C(NCC1CCCO1)c1ccc2c(=O)n(Cc3ccco3)c(SCC(=O)N3CCCC3)nc2c1 (centres undefined),35*,19,-7,-6,20
COc1cc(/C=N/NC(=O)c2nnn(-c3nonc3N)c2C)ccc1OCc1ccc(Cl)cc1,.,.,.,56*,.
C=C(C)c1nc(Oc2ccccc2)nc(Oc2ccccc2)n1,.,.,.,55*,.
CCNC(=O)C1(C)CCN(C(=O)c2ccc(-c3ccccc3)cc2)C1 (centres undefined),.,.,.,3,.
COc1ccc(C(C(=O)NC(C)(C)C)n2c(=O)c(-c3ccccc3)nc3ccccc32)cc1 (centres undefined),.,.,.,4,.
C/C(=N\NC(=O)c1cc(O)ccc1O)c1cccc(NC(=O)c2ccc(Cl)cc2)c1,.,.,3,58*,.
CN1/C(=C/C(=O)c2nc(S(C)(=O)=O)ncc2Cl)C(C)(C)c2ccccc21,10,-13,-12,67*,-5
CC(=O)Nc1ccc(NC(=O)C(C)OC(=O)CC23CC4CC(CC(Br)(C4)C2)C3)cc1 (centres undefined),.,.,.,7,.
CC(=O)N[C@H]1[C@H](OC2CCCCC2)O[C@H](COC(C)=O)[C@@H](OC(C)=O)[C@@H]1OC(C)=O,.,.,11,-7,.
COc1cccc(C(=O)Nc2cccc(-c3ccc(N4CCOCC4)nn3)c2)c1,.,.,11,42,.
c1csc(CNc2ncnc3sccc23)c1,25,66*,-14,13,.
O=[N+]([O-])c1c(Nc2cccc(O)c2)cc(Cl)c2nonc12,.,.,60*,59*,.
CC(C)c1onc(C(=O)N2CCN(C(c3ccccc3)c3ccccc3)CC2)c1[N+](=O)[O-],7,18,-2,91*,-7
O=C(Nc1ccccc1)c1nc[nH]c1C(=O)Nc1ccccc1F,.,.,.,50*,.
COc1ccc(NC(=O)Cc2nn(C)c(=O)c3ccccc23)c2ncccc12,.,.,.,.,16
O=C(NCCc1cccs1)c1ccc(Cl)cc1,.,.,12,38,13
CC1CN(Cc2ccccc2)C(=O)N(c2ccccc2)C1=O (centres undefined),.,.,.,-22,.
O=C(Nc1ccc2ccccc2c1)c1ccc(Cl)cc1,.,.,-6,57*,.
COC(=O)c1ccccc1COc1cccn2c(N(C)C(=O)CCC3CCCC3)c(C)nc12,.,.,.,-6,.
CC(=O)c1ccc(NC(=O)Nc2cccnc2)cc1,.,.,.,52*,.
COc1ccc(/C(C)=N/Nc2nncc3ccccc23)cc1,.,.,10,60*,.
SMILES,STAT1 blocker,STAT3 inh,Platelet DG rel,C8 TRAIL sens,PPC-1+TRAIL kill
O=C(O)/C=C/c1ccc([N+](=O)[O-])o1,5,2,-4,-4,9
C=Cc1ccc(Cn2c(C)c(C(=O)NCc3ccc4c(c3)OCCO4)sc2=O)cc1,.,.,.,0,.
CN1CCN(c2ccc(-c3cccc(NC(=O)COc4ccc(Cl)cc4)c3)nn2)CC1,.,.,-8,62*,.
Cc1cc(C(=O)N/N=C2\CC(=O)CC(C)(C)C2)c(C)n1-c1ccccc1,7,2,0,0,12
O=C(O)c1[nH]c(-c2ccccc2)c2c1C(=O)N(C1CC1)C2=O,.,.,.,0,.
COc1ccc(CC(N)c2csc(NC(=O)Nc3cccc(C(F)(F)F)c3)n2)cc1 (centres undefined),.,.,.,70*,.
Cc1nc(SCC(=O)Nc2nccs2)c(C#N)c(C)c1C,.,.,.,80*,.
Cn1nc(C(=O)OCc2ccc(F)cc2)c2ccccc2c1=O,19,35,6,-5,-6
CCOc1ccc(-c2cc(C(=O)NC3CCCCC3)[nH]n2)c(C)c1,.,.,.,12,.
COc1cccc2cc(-c3nc(-c4cccs4)cs3)c(=O)oc12,-37,-5,-9,22,0
CCOc1ccc(OCC(=O)N(CCC2=CCCCC2)c2c(N)n(Cc3ccccc3)c(=O)[nH]c2=O)cc1,.,.,-2,56*,.
Oc1cc(NCc2ccc(F)cc2)cc2cccnc12,.,.,.,54*,.
